Sfp PPTase inh – inhibitors of Bacillus subtilis Sfp phosphopantetheinyl transferase. Biochemical Sfp PPTase activity, qHTS. AID 1490. Q9F4F7. Potency, µM, without a hit: largest response in the series, negative = inhibition, usual class: inhibitors. 310,000 tested, 3.5% active;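 further: the enzyme is Sfp with the accession as filed and its product quenches rhodamine fluorescence; potency means the concentration at half of the fitted maximal effect; 0% = enzyme reaction without inhibitor and -100% = no enzyme wells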
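Reaction rates are the 30-min fluorescence difference (ex 525, em 598 nm) in wells containing 15 nM Sfp, 5 uM rhodamine-CoA and 12.5 uM BHQ-2-YbbR at pH 7.6 with 10 mM MgCl2.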
G9a inh – inhibitors of human histone lysine methyltransferase G9a; Q96KQ7; G9a H3K9 monomethylation, AlphaScreen, 2 h; Potency, µM (series often up to 102 µM), inactives show at the highest dose activity, negative = inhibition, usual class: inhibitors; 350,000 tested, 8.8% active; further: potency means the concentration at half of the fitted maximal effect; nearly all actives have a fitted effect of over 75% in size
Target sequence (Q96KQ7 913-1193 limits assumed): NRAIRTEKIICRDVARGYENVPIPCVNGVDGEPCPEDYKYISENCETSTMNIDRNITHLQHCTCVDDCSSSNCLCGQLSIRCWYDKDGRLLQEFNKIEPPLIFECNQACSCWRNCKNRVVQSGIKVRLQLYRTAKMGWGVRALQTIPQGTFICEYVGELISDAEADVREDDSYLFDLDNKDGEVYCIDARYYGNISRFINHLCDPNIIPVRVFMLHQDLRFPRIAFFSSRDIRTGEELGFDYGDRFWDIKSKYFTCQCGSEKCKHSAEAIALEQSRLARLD
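G9a (20 nM) preincubated 15 min RT with compounds, then 500 nM biotinylated H3K9 peptide and 20 uM SAM added; 2 h RT reaction. Monomethyl-H3K9 product detected by AlphaScreen with anti-H3K9me1 antibody, streptavidin donor and anti-rabbit IgG acceptor beads.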
CCT chaperon mod – modulators of cytosolic chaperonin (CCT/TRiC) activity; purified chaperonin ATPase assay, HTRF ADP detection, 30 min; 360,000 tested, 0.3% active; activity change, % (no concentration beside the values), hits read low; in the data active means activity change below about -30%
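Enzyme 40 or 20 nM (batch-dependent) in Tris pH 7.4/KCl/MgCl2/DTT; cpd 76 uM single point; ATP 10 uM; 30 min 37 °C; Transcreener ADP HTRF detection, 30 min RT; ratio 665/615.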
VDR inh – vitamin D3 receptor (human) inhibition; AID 504847; VDR-SRC2-3 peptide fluorescence polarization, 2 h; P11473; Potency, µM, for inactives: max response, negative = inhibition, actives largely listed as inhibitors; 400,000 tested, 0.93% active; further: potency means the concentration at half of the fitted maximal effect
Target sequence (P11473 whole entry, looked up): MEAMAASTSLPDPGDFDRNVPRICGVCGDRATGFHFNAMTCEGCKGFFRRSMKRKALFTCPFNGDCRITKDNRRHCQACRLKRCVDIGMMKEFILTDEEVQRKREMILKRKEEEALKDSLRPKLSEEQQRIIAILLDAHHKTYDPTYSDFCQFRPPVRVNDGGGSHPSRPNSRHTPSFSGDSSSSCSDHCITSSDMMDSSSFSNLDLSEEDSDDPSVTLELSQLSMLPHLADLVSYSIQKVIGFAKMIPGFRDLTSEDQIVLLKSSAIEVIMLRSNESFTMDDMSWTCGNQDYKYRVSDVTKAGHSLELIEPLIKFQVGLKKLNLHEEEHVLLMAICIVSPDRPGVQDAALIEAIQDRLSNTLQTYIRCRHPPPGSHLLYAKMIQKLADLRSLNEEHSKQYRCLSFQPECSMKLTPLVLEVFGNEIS
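Fluorescence polarization assay of small-molecule disruption of VDR binding to coregulator peptide SRC2-3. Compounds and controls pin-transferred, then read after 2 h incubation at ambient room temperature.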
PLK1 PBD inh – blocks phosphopeptide binding to human PLK1 polo-box domain. Plk1 PBD binding of FITC phosphopeptide, fluorescence polarization. P53350. 360,000 tested, 2.8% active. Potency, µM, inactives show max response, negative = inhibition, hits mostly inhibitors; further: potency means the concentration at half of the fitted maximal effect; series mostly up to about 57 µM; nearly all actives have a fitted effect of over 65% in size
Mm-Cpn inhibitor – M. maripaludis TRiC chaperonin inhibition. purified Mm-Cpn ATPase, ADP Transcreener TR-FRET. Potency, µM (series often up to 76.9 µM), for the others: at the top dose activity, negative = inhibition, hits mostly inhibitors. 330,000 tested, 0.031% active; further: potency means the concentration at half of the fitted maximal effect; nearly all actives have a fitted effect of over 80% in size
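Purified archaeal Mm-CPN (25nM final) preincubated 10 min at 37degC with compound, then 10uM ATP for 30 min at 37degC; ADP measured by HTRF Transcreener TR-FRET; buffer 30 mM TRIS pH 7.4, 100mM KCl, 5mM MgCl2, 1mM DTT.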
An asterisk follows results filed as active; [ ] = another dose, or the depositor's remark. Shown are actives, neighbours in structure and some others; about 10% of the full set was active somewhere. Unless noted, the call rests on the fitted dose curve; in most records, active means well fitted curve in the direction sought with a large enough effect; inconclusive means small, poorly fitted or top-dose-only effect, or another doubt; inactive means no such curve, though single readings can be large; an effect the other way counts as inactive or inconclusive. Unless noted, on the % scale 0 is the no-effect control and ±100 the full control effect.

Results for COc1cccc(CNC(=O)c2ccc3c(c2)nc2n3CCCCC2)c1OC ?
G9a inh: 37%[59 µM]; VDR inh: -7%

How did CN(C(=O)c1cc2nc(-c3ccc4c(c3)OCO4)cc(C(F)(F)F)n2n1)c1ccc(OC(F)(F)F)cc1 do in these assays?
G9a inh: -5%[59 µM]; VDR inh: -21%

What do the screens show for `O=C(CSc1nc(-c2ccccc2)[nH]c1-c1ccc(F)cc1)NC1CCCC1`?
G9a inh: -48%[59 µM]; VDR inh: -14%

Results for Cn1cnc([N+](=O)[O-])c1Sc1ncccc1N ?
Sfp PPTase inh: inconclusive; G9a inh: 3.5µM*; CCT chaperon mod: 1; VDR inh: 3%; PLK1 PBD inh: -3%; Mm-Cpn inhibitor: 0%

How did O=C(Cc1ccc([N+](=O)[O-])cc1)N1CCCc2ccccc21 do in these assays?
Sfp PPTase inh: -3%; G9a inh: 2%[59 µM]; CCT chaperon mod: -1; VDR inh: 3%; PLK1 PBD inh: inconclusive; Mm-Cpn inhibitor: 2%

How did Cc1ccc(NC(=O)c2ncoc2-c2ccco2)cc1Cl do in these assays?
G9a inh: -4%[12.7 µM]; VDR inh: 12%

What do the screens show for `COc1ccc(-n2c(-c3ccc(C(C)(C)C)cc3)n[nH]c2=S)c(OC)c1`?
CCT chaperon mod: -2; PLK1 PBD inh: -7%

How did CCOC(=O)c1[nH]c(C)c(C(=O)NCc2cccc(OC)c2)c1C do in these assays?
G9a inh: -38%[59 µM]; VDR inh: 4%

How did COc1ccc(Br)cc1CN1CCCC(C(=O)N2CCCCCC2)C1 (stereo not drawn) do in these assays?
Sfp PPTase inh: inconclusive; G9a inh: 27%[0.501 µM]; CCT chaperon mod: -4; VDR inh: -6%; PLK1 PBD inh: -9%; Mm-Cpn inhibitor: 2%

What do the screens show for `OCCN1CCN(C(=S)c2ccc(Cl)cc2)CC1`?
Sfp PPTase inh: -78%; G9a inh: inconclusive; CCT chaperon mod: 1; VDR inh: inconclusive; PLK1 PBD inh: 6.7µM*; Mm-Cpn inhibitor: 0%

What do the screens show for `Cc1ccc(NC(=O)Cn2nc(-c3ccco3)ccc2=O)cc1Cl`?
Sfp PPTase inh: inconclusive; G9a inh: 11µM*; CCT chaperon mod: 1; VDR inh: -1%; PLK1 PBD inh: -16%; Mm-Cpn inhibitor: -10%

Results for O=C1Nc2cc(C(F)(F)F)ccc2N2CCCCC12 (stereo not drawn) ?
Sfp PPTase inh: 6%; G9a inh: 50µM*; CCT chaperon mod: -2; VDR inh: -22%; PLK1 PBD inh: -4%; Mm-Cpn inhibitor: 0%

How did CSc1oc(-c2ccccc2)nc1S(=O)(=O)c1ccc(F)cc1 do in these assays?
Sfp PPTase inh: -7%; G9a inh: 40µM*; CCT chaperon mod: -3; VDR inh: 20%; PLK1 PBD inh: -18%; Mm-Cpn inhibitor: -26%

How did CC(c1n[nH]c(=S)n1-c1ccccc1)N1CCCCC1 (stereo not drawn) do in these assays?
Sfp PPTase inh: 2%; G9a inh: 18µM*; CCT chaperon mod: 0; VDR inh: 5%; PLK1 PBD inh: -1%; Mm-Cpn inhibitor: -2%

What do the screens show for `O=C(C=Cc1ccco1)c1ccc([N+](=O)[O-])cc1`?
CCT chaperon mod: -2; VDR inh: inconclusive; PLK1 PBD inh: -13%

Results for OC(CCN1CCCCC1)c1ccc(-c2ccccc2)cc1 (stereo not drawn) ?
Sfp PPTase inh: 12%; G9a inh: 4%; CCT chaperon mod: -1; VDR inh: -25%; PLK1 PBD inh: -6%; Mm-Cpn inhibitor: 0%

How did CCc1nc(SCC(=O)Nc2ccc(N(CC)CC)cc2)n[nH]1 do in these assays?
CCT chaperon mod: 1; VDR inh: 7%; PLK1 PBD inh: 30µM*

How did Cc1ccc(-c2nc(C#N)c(NCc3cccc4c3OCO4)o2)cc1 do in these assays?
Sfp PPTase inh: -2%; G9a inh: 10µM*; CCT chaperon mod: -2; VDR inh: 6%; PLK1 PBD inh: -1%; Mm-Cpn inhibitor: -7%

Results for Cc1cc(C(=O)CN2C(=O)C(=O)N(Cc3ccccc3)C2=O)c(C)n1-c1ccccc1F ?
Sfp PPTase inh: 24%; G9a inh: -4%; CCT chaperon mod: -2; VDR inh: 16%; PLK1 PBD inh: -15%; Mm-Cpn inhibitor: 0%

What do the screens show for `CCCCCC(=O)Nc1ccc(-c2csc(N)n2)cc1`?
Sfp PPTase inh: inconclusive; G9a inh: 40µM*; CCT chaperon mod: -1; VDR inh: inconclusive; PLK1 PBD inh: -20%; Mm-Cpn inhibitor: -12%

How did Cc1ccc(CCNC(=O)C2CCC(=O)N(Cc3ccccc3F)C2)o1 (stereo not drawn) do in these assays?
Sfp PPTase inh: -21%; G9a inh: 79µM*; CCT chaperon mod: -4; VDR inh: -17%; PLK1 PBD inh: -8%; Mm-Cpn inhibitor: 2%

What do the screens show for `Brc1ccc(-c2noc(COc3ccc4ccccc4c3)n2)o1`?
Sfp PPTase inh: inconclusive; G9a inh: 45µM*; CCT chaperon mod: 0; VDR inh: -13%; PLK1 PBD inh: -1%; Mm-Cpn inhibitor: -2%

What do the screens show for `O=C(NCc1ccccc1)C(c1ccncc1)N(C(=O)c1ccccn1)c1ccccc1` (stereo not drawn)?
Sfp PPTase inh: 12%; G9a inh: 22µM*; CCT chaperon mod: -1; VDR inh: 10%; PLK1 PBD inh: -12%; Mm-Cpn inhibitor: 1%

What do the screens show for `CC1CN(C(=O)CSc2nnc(-c3ccncc3)n2-c2ccccc2)CC(C)O1` (stereo not drawn)?
Sfp PPTase inh: 15%; G9a inh: -23%[12.7 µM]; CCT chaperon mod: 0; VDR inh: 15%; PLK1 PBD inh: -5%; Mm-Cpn inhibitor: 1%

Results for CC(/C=N/n1c(-c2ccccc2)n[nH]c1=S)=C\c1ccco1 ?
Sfp PPTase inh: inconclusive; G9a inh: 2.2µM*; CCT chaperon mod: -1; VDR inh: 2%; PLK1 PBD inh: -28%; Mm-Cpn inhibitor: 0%

How did CCOc1ccccc1C1C(C(=O)Nc2ccccc2)=C(C)Nc2c(C(=O)Nc3ccc(F)cc3)cnn21 (stereo not drawn) do in these assays?
G9a inh: -27%[59 µM]; VDR inh: 13%

How did Cc1cccc(-c2nc(CSCC(=O)N3CCN(c4ccccc4)CC3)c(C)o2)c1 do in these assays?
G9a inh: inconclusive; VDR inh: -29%

High-throughput results as filed in PubChem.
